52 compounds from ChEMBL document CHEMBL4513216, “Probing the Open Global Health Chemical Diversity Library for Multistage-Active Starting Points for Next-Generation Antimalarials” (ACS Infect Dis, 2020) can be followed below.

Among all 68,000 compounds or so, about 2,700 (4%) showed an effect of 50% or more. Many of the other results were omitted from the sample, so strong results are more common in it than they were.

The subject of the assay is Plasmodium berghei. The assay can be described thus: Screen against P. berghei liver stage (PbLuc), transformed with Luciferase, at 2uM. In kind it is functional, HepG2. Conditions: tested at 2 uM.
Take `CNC(=O)CCN(C)CC1(c2ccc(Br)cc2)CC1`: the INHIBITION is -43.52%.
Turning to `Cc1nnc([C@@H]2C[C@H]3CN(C4CCC4)C[C@H]3O2)[nH]1`, the INHIBITION is recorded as 4.07%.
The figure for `Cc1noc(C(C)N2CCN(c3ncnc4ccccc34)CC2)n1` (configuration not stated) is 4.34%; for `O=C(CN1C=Nc2ccccc2S1(=O)=O)NCCc1cccs1` it is 6.12%.
For the compound `CC1CCCN(Cc2csc(-c3ncccn3)n2)CC1` (configuration not stated), the INHIBITION was 53.03%.
Turning to `Cc1nc(CN2CCN(S(=O)(=O)N3CCOCC3)CC2)oc1C`, the INHIBITION is -9.04%.
On to `O=C(O)c1csc(S(=O)(=O)Nc2c(F)cccc2-n2cccn2)c1`, for which the INHIBITION turned out to be -51.5%.
The same measure for `c1ccc(CCNC2CCc3ncnn3C2)nc1` (configuration not stated): -56.99%; for `COc1ccc(OCc2cc(C(=O)N3CCC(O)CC3)n[nH]2)c(Cl)c1`: 8.57%.
On to `CSc1ccc(OC(C)C(=O)Nc2c(C)n[nH]c2C)cc1` (configuration not stated), for which the INHIBITION is reported as 3.5%.
The figure for `O=C(c1ccc[nH]1)N1CCc2c(COCc3ccncc3)cncc2C1` is -18.76%; for `O=C(NC[C@H]1Cn2c(-c3ccccc3)cnc2CO1)C1CC1` it is 35.6%; for `CCc1ncc(C(=O)N2CCCC2Cn2cccn2)s1` (configuration not stated) it is 17.31%.
The same measure for `Cc1cc(S(=O)(=O)NCC(C)(O)CN(C)C)c(F)cc1F` (configuration not stated): 8.05%; for `CCOCCCC(=O)NS(=O)(=O)c1ccc(C)s1`: 23.64%; for `Cc1noc(C)c1CN1CC[C@H]2OCC[C@@H](C(=O)N3CCCO3)[C@H]2C1`: 59.08%.
The figure for `Cn1cccc1C(=O)N1CCO[C@@H]2CN(Cc3ccco3)C[C@@H]2C1` is 35.64%.
Take `O=S(=O)(Cc1c(F)cccc1Cl)NCCCN1CCCCCC1`: the INHIBITION was 53.19%.
The same measure for `N#Cc1cccc(NC(=O)C2CCCN2c2nccs2)c1` (configuration not stated): 6.77%; for `c1ccc(C[C@H]2CN(C3CCOCC3)CC[C@H]2OCC2CC2)cc1`: -22.32%; for `CCc1c(C(=O)NCC(=O)OCC2CC2)cnn1-c1ccc(C)cc1`: -14.3%.
On to `COc1ccc(CC(=O)N2CCN(Cc3ccco3)C[C@@H]2C)cc1`, for which the INHIBITION was 19.69%.
The figure for `COCC(=O)N1CCC2(C1)c1ccccc1S(=O)(=O)N2CC1CC1` (configuration not stated) is -11.81%.
The same measure for `Cc1cc(C(=O)N2CCOC[C@H](Oc3cccnc3)C2)c(C(F)(F)F)o1`: 19.42%.
Regarding `CCCc1cc(=O)[nH]c(-c2ccccc2CN(C)CCC(C)C)n1`, the INHIBITION amounted to -4.05%.
The same measure for `Cc1ccc(S(=O)(=O)Cc2noc([C@@H]3C[C@@H](O)CN3C)n2)cc1`: 32.59%.
On to `CN(CC(N)=O)S(=O)(=O)c1ccc(F)cc1F`, for which the INHIBITION was found to be 0.44%.
In the case of `Fc1ccc(-c2cnc(C3CCNCC3)cn2)cc1`, the INHIBITION stood at 14.8%.
The same measure for `CSCC(C)NS(=O)(=O)c1ccc(C)c(N(C)C)c1` (configuration not stated): -1.57%; for `COc1cc(OCC(=O)NCCc2ccccc2)cc(OC)c1OC`: 28.85%; for `CCn1c(CN(C)C)nnc1C1CCN(Cc2ccc(Cl)cc2F)CC1`: -12.75%.
The figure for `COc1ccc(OC)c(CNCc2ccnc(N3CCOCC3)c2)c1` is -28.39%.
The same measure for `CC(C)c1nn(C)c(N2CCOCC2)c1CNC(C)c1ccco1` (configuration not stated): 53.98%.
Regarding `Cn1ccnc1C1c2nc[nH]c2CCN1Cc1cccnc1` (configuration not stated), the INHIBITION is reported as -7.68%.
The figure for `CCc1ccc(-c2cn3c(C(=O)N[C@H](C(N)=O)[C@@H](C)O)csc3n2)cc1` is 61.82%.
With `Cc1cc(C)n(CCCC(=O)N2CCc3ncc(Cl)cc3C2)n1`, the INHIBITION is given as 51.99%.
`CCCNC(=O)C(C)Oc1ccc(F)cc1` (configuration not stated): the INHIBITION is recorded as 23.68%.
The same measure for `CCc1nc(CN2CCCC(NCc3nc(C)c(C)o3)C2)no1` (configuration not stated): 36.73%; for `O=C(c1cc(C2CC2)[nH]n1)N1CCN(Cc2ccc(Cl)cc2)CC1`: 59.99%.
The same measure for `Cc1ccc(OCC(=O)NS(=O)(=O)c2c(C)noc2C)cc1C`: 57.33%; for `Clc1ccccc1C1CN(CCc2ccncc2)CCO1` (configuration not stated): -35.92%; for `O=C(Nc1ccccc1)c1ccc2c(c1)C1(CCCCC1)CN2`: -9.98%.
Take `c1ccc(Sc2ccc3c(c2)OCO3)c(CNC2=NCCN2)c1`: the INHIBITION is 33.59%.
For `CCCN1CCC(N2CCN(c3cccc(C)n3)CC2)CC1`, the INHIBITION is 36.24%.
The same measure for `CC(C)NC(=O)N1C[C@@H]2C[C@H](C(=O)NCc3ccccc3)[C@H](C1)O2`: 36.17%; for `NC(=O)C1CCCN1c1cc(N2CCc3ccccc3C2)ncn1` (configuration not stated): -4.95%; for `CCn1c(N)nc2cc(C(=O)N3CCCN(C)CC3)cnc21`: 63.1%.
For the compound `CN(CC(=O)NC(Cc1ccsc1)c1cccnc1)Cc1cccnc1` (configuration not stated), the INHIBITION is recorded as -37.25%.
The figure for `COc1ccc(CNC(=O)Nc2cccnc2N2CCCC2)cc1O` is 24.15%; for `CCc1cc(NCCN2CCNC2=O)n2nccc2n1` it is 25.69%; for `Cc1cc(-c2cnc(C)nc2CN(C)C(=O)c2cc(C3CC3)on2)on1` it is 51.57%.
The figure for `Cc1noc(C2CCCN(C(=O)CCNc3ncccn3)C2)n1` (configuration not stated) is 31.78%.
